According to PubChem BioAssay:
Activity calls are given as the source filed them.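 The calls were made as follows, unless noted: active = inhibition of the reporter signal at or above 50%; inactive = inhibition below 50%.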

Tests used:
[1] = inhibitors of TNFa-induced NFkB p65 translocation, primary screen, imaging, HUVEC, MLSMR starter and 10KST1 sets (AID 438;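 active = inhibition above 20% together with a positive visual image hit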;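 also: compound added about 3h40 before a 20 min TNFalpha stimulation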;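 as to inhibition: signal is the nuclear over cytoplasmic p65 intensity ratio per well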); details: HUVEC TNFa-induced p65 nuclear translocation; cell count: measured here: nuclei count (cytotoxicity indicator), at 2.08 µM; inhibition: at 2 µM, stronger effect = higher value, 0% TNFa-plus-vehicle, 100% no-TNFa wells
[2] = reduction of polyQ htt aggregates in cells – imaging, exon1htt(103Q)mCFP cells, high-content imaging, primary screen (AID 483;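 active = visual image review flags a hit and inhibition of aggregation exceeds 20%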;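 also: compound exposure lasted 3 days before fixation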;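 as to nuclei count: percent of the per-plate median nuclei count of sample wells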); details: exon1htt(103Q)mCFP cell line, aggregate imaging, at 2 µM; inhibition of aggregation: stronger effect = higher value; nuclei count: measured here: cell count, toxicity
[3] = endothelial E-selectin expression blockers – imaging, HUVEC, immunofluorescence, MLSMR starter and 10KST1 sets, primary screen (AID 487;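 active = visually confirmed hit in the image check and inhibition above 20%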;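 as to inhibition: signal is fraction of cell area covered by stained E-selectin grains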;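 as to nuclei count: 100% = median nuclei count of all wells on the same plate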); details: HUVEC TNFalpha-induced E-selectin immunofluorescence imaging, at 2 µM; inhibition: stronger effect = higher value; nuclei count: measured here: cell number, toxicity
[4] = target: Voltage-gated potassium channel subunit beta-2 (Rattus norvegicus) (UniProt P62483); test: inhibitors of rat Kvbeta2 reductase activity – biochemical, NADPH fluorescence, primary screen (AID 622;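 active = fluorescence slope higher than the sample average by over 3 SD, cut at about -0.22 in these data, passing the limit was not always enough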;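 also: slope of raw intensity against log time taken from 70 to 1610 s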); details: recombinant KvBeta, 4-cyanobenzaldehyde reduction, at 10 µM, stronger effect = higher value
Voltage-gated potassium channel subunit beta-2 (Rattus norvegicus), sequence (P62483 whole entry, looked up): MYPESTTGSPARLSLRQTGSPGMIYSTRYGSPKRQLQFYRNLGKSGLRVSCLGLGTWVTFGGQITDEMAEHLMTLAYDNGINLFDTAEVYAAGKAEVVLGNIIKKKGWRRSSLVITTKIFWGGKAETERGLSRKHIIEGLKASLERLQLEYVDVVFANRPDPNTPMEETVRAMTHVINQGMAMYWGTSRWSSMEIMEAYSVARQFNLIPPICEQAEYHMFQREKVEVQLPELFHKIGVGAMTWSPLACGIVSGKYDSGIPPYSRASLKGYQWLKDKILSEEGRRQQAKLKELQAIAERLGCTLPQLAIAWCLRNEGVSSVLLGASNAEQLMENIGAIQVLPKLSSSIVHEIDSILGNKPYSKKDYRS

[5] = target: Voltage-gated potassium channel subunit beta-2 (Rattus norvegicus) (UniProt P62483); test: enhancers of rat Kvbeta2 NADPH turnover – biochemical, NADPH fluorescence, primary screen (AID 623;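 active = NADPH fluorescence slope more negative than the mean of all samples by about 3 SD, 99.7% confidence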;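 also: fluorescence intensity change per second fitted from 20 to 320 s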); details: Recombinant KvBeta, NADPH fluorescence decrease slope, 10 min; at 10 µM; stronger effect = lower value
[6] = target: Alpha-2C adrenergic receptor (Homo sapiens) (UniProt P18825); test: compounds altering alpha2C-coupled GIRK flux – cell-based, HEK293 alpha2C/GIRK1/2, thallium flux, primary screen (AID 624;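 active = fluorescence slope after compound addition differing from the mean of all screened samples at 99.7% confidence, in either direction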;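 also: slope of fluorescence ratio to pre-addition baseline per second over 15 to 24 s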); details: thallium flux BTC fluorescence, at 10 µM, actives lie on both sides
Alpha-2C adrenergic receptor (Homo sapiens), sequence (P18825 whole entry, looked up): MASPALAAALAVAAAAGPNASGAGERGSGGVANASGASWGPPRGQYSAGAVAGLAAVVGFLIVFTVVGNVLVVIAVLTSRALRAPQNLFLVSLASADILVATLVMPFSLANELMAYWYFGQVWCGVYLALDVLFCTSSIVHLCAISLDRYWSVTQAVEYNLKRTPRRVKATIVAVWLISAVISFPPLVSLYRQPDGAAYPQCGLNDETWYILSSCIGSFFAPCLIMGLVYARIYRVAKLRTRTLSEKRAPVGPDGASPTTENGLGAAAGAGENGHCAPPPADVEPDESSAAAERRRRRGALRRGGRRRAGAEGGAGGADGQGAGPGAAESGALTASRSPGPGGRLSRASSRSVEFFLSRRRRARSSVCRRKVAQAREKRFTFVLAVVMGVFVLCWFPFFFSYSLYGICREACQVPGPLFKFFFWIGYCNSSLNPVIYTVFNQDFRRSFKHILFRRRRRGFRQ

[7] = blockers of RIG-like receptor reporter activation – cell-based, Sendai virus stimulus, luciferase, 10K MLSCN set, TLR/RLR signaling modifier project, primary screen (AID 602276;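 active = inhibition at or above 50% at 10 µM; inactive = inhibition below 50%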;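 also: firefly luciferase from ISG56 promoter only with Renilla not read in this screen; 0% = Sendai virus plus DMSO and 100% = medium plus DMSO without virus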); details: HEK293 RL24 IRF3 luciferase reporter, at 10 µM, stronger effect = higher value
[8] = TLR3 IRF3 reporter activation blockers – cell-based, poly I:C stimulus, luciferase, 10K MLSCN set, primary screen (AID 602277); details: HEK293-TLR3 RL24 IRF3 luciferase reporter, at 10 µM, stronger effect = higher value

In the case of `COc1cccc(-c2nnc(NC(C)=O)o2)c1`, the cell count [1] was 694, the inhibition [1] was 0.3% (inactive) and the inhibition of aggregation [2] was -16.5% (inactive). The nuclei count [2] was 99.5%, the inhibition [3] was -24.3% (inactive) and the nuclei count [3] was 118%. The fluorescence slope [4] was -0.407 (inactive), the NADPH fluorescence slope [5] was -6.1e-05 (inactive) and the slope [6] was 0.00477 (inactive). The inhibition [7] was -11% (inactive) and the inhibition [8] was 6.47% (inactive).
In the case of `O=C(CN1CCC(O)(c2ccc3c(c2)OCO3)CC1)OC1CCCCC1`, the cell count [1] was 459, the inhibition [1] was -3.6% (inactive) and the inhibition of aggregation [2] was 28.4% (inactive). For the same compound, the nuclei count [2] was 67.8%, the inhibition [3] was -55.1% (inactive) and the nuclei count [3] was 99.5%. The fluorescence slope [4] was -0.313 (inactive), the NADPH fluorescence slope [5] was -4.7e-05 (inactive) and the slope [6] was 0.00487 (inactive). For the same compound, the inhibition [7] was 8.26% (inactive) and the inhibition [8] was 15.6% (inactive).
With `C/C(N)=C(/C#N)C(=O)CSc1nnc(Nc2cccc(C)c2)s1` the cell count [1] was 451, the inhibition [1] was 2.9% (inactive) and the inhibition of aggregation [2] was 5.1% (inactive). The nuclei count [2] was 101%, the inhibition [3] was -79.4% (inactive) and the nuclei count [3] was 130%. For the same compound, the fluorescence slope [4] was -0.492 (inactive), the NADPH fluorescence slope [5] was -3.5e-05 (inactive) and the slope [6] was 0.00453 (inactive). The inhibition [7] was -7.88% (inactive) and the inhibition [8] was -32.1% (inactive).
In the case of `Cc1nnc(SCC(=O)N2CCN(S(=O)(=O)c3ccccc3)CC2)[nH]c1=O`, the cell count [1] was 711, the inhibition [1] was 9.4% (inactive) and the inhibition of aggregation [2] was 7.1% (inactive). The nuclei count [2] was 103%, the inhibition [3] was -39.5% (inactive) and the nuclei count [3] was 127%. For the same compound, the fluorescence slope [4] was -0.509 (inactive), the NADPH fluorescence slope [5] was -6e-05 (inactive) and the slope [6] was 0.00552 (inactive). The inhibition [7] was 3.92% (inactive) and the inhibition [8] was 13.4% (inactive).
In the case of `c1coc(CN2CN=C(Nc3nc4ccccc4s3)NC2)c1`, the cell count [1] was 604, the inhibition [1] was -1.5% (inactive) and the inhibition of aggregation [2] was -13.8% (inactive). For the same compound, the nuclei count [2] was 106%, the inhibition [3] was 13.3% (inactive) and the nuclei count [3] was 109%. For the same compound, the fluorescence slope [4] was -0.357 (inactive), the NADPH fluorescence slope [5] was -2.5e-05 (inactive) and the slope [6] was 0.00455 (inactive). For the same compound, the inhibition [7] was -12.9% (inactive) and the inhibition [8] was -7.25% (inactive).
With `Cc1ccc(C(=O)N2CCCC(c3nc4c(nnn4Cc4ccccc4)c(=O)[nH]3)C2)cc1` (centres undefined) the cell count [1] was 671, the inhibition [1] was -6.5% (inactive) and the inhibition of aggregation [2] was -2.8% (inactive). For the same compound, the nuclei count [2] was 118%, the inhibition [3] was -44.4% (inactive) and the nuclei count [3] was 104%. For the same compound, the fluorescence slope [4] was -0.38 (inactive), the NADPH fluorescence slope [5] was -5.9e-05 (inactive) and the slope [6] was 0.00676 (inactive). For the same compound, the inhibition [7] was 13.8% (inactive) and the inhibition [8] was 21.2% (inactive).
In the case of `CCC(=O)Nc1c2c(nn1-c1ccccc1C)CSC2`, the cell count [1] was 592, the inhibition [1] was 8.9% (inactive) and the inhibition of aggregation [2] was -2.1% (inactive). For the same compound, the nuclei count [2] was 114%, the inhibition [3] was 31.2% (inactive) and the nuclei count [3] was 99.7%. The fluorescence slope [4] was -0.614 (inactive), the NADPH fluorescence slope [5] was -1.7e-05 (inactive) and the slope [6] was 0.00682 (inactive). The inhibition [7] was 14.2% (inactive) and the inhibition [8] was 21.4% (inactive).
With `CC(C)N(Cc1nc(-c2ccc(Cl)cc2)no1)C(=O)CN(C)S(=O)(=O)c1ccc(Cl)cc1` the cell count [1] was 629, the inhibition [1] was -2.8% (inactive) and the inhibition of aggregation [2] was -11.8% (inactive). For the same compound, the nuclei count [2] was 95.7%, the inhibition [3] was -53.8% (inactive) and the nuclei count [3] was 106%. The fluorescence slope [4] was -0.467 (inactive), the NADPH fluorescence slope [5] was -5.4e-05 (inactive) and the slope [6] was 0.00647 (inactive). For the same compound, the inhibition [7] was 20.4% (inactive) and the inhibition [8] was 25.9% (inactive).
In the case of `COc1ccc(OC)c(S(=O)(=O)N2c3ccccc3CC2C)c1` (centres undefined), the cell count [1] was 609, the inhibition [1] was -6.3% (inactive) and the inhibition of aggregation [2] was 4.4% (inactive). For the same compound, the nuclei count [2] was 84.6%, the inhibition [3] was -32% (inactive) and the nuclei count [3] was 123%. The fluorescence slope [4] was -0.566 (inactive), the NADPH fluorescence slope [5] was 2.6e-06 (inactive) and the slope [6] was 0.00606 (inactive). For the same compound, the inhibition [7] was 5.85% (inactive) and the inhibition [8] was 21.2% (inactive).
For `COC(=O)CSc1nc2ncc(Cl)cc2[nH]1`, the cell count [1] was 542, the inhibition [1] was 8.6% (inactive) and the inhibition of aggregation [2] was -23.3% (inactive). For the same compound, the nuclei count [2] was 106%, the inhibition [3] was -49.2% (inactive) and the nuclei count [3] was 106%. For the same compound, the fluorescence slope [4] was -0.462 (inactive), the NADPH fluorescence slope [5] was -6.4e-05 (inactive) and the slope [6] was 0.00642 (inactive). For the same compound, the inhibition [7] was 15.8% (inactive) and the inhibition [8] was 25.3% (inactive).
With `COc1cc2c(cc1OC)-c1nnc(C)n1C1(CCCC1)C2` the cell count [1] was 849, the inhibition [1] was 2.9% (inactive) and the inhibition of aggregation [2] was -14.8% (inactive). For the same compound, the nuclei count [2] was 132%, the inhibition [3] was -70.9% (inactive) and the nuclei count [3] was 120%. The fluorescence slope [4] was -0.606 (inactive), the NADPH fluorescence slope [5] was 3.2e-05 (inactive) and the slope [6] was 0.00696 (inactive). For the same compound, the inhibition [7] was 10.3% (inactive) and the inhibition [8] was 1.68% (inactive).
With `Cc1ccc(C2c3sc(=O)[nH]c3SC3C(=O)NC(=O)C32)cc1` (centres undefined) the cell count [1] was 401, the inhibition [1] was 6.1% (inactive) and the inhibition of aggregation [2] was 11.3% (inactive). For the same compound, the nuclei count [2] was 88.3%, the inhibition [3] was -18% (inactive) and the nuclei count [3] was 99.5%. For the same compound, the fluorescence slope [4] was -0.558 (inactive), the NADPH fluorescence slope [5] was -2.2e-05 (inactive) and the slope [6] was 0.00486 (inactive). For the same compound, the inhibition [7] was 1.16% (inactive) and the inhibition [8] was 58.9% (active).
For `COc1ccccc1-n1c(=O)[nH]c2c(C(N)=O)nc(-c3cccnc3)nc21`, the cell count [1] was 679, the inhibition [1] was -5.2% (inactive) and the inhibition of aggregation [2] was -20.4% (inactive). The nuclei count [2] was 101%, the inhibition [3] was -19.1% (inactive) and the nuclei count [3] was 104%. The fluorescence slope [4] was -0.516 (inactive), the NADPH fluorescence slope [5] was -3.5e-06 (inactive) and the slope [6] was 0.00612 (inactive). For the same compound, the inhibition [7] was 15.6% (inactive) and the inhibition [8] was -10.2% (inactive).
With `O=c1[nH]c(/C(=N\O)c2ccccc2)no1` the cell count [1] was 462, the inhibition [1] was 2% (inactive) and the inhibition of aggregation [2] was -5% (inactive). The nuclei count [2] was 109%, the inhibition [3] was -11.8% (inactive) and the nuclei count [3] was 111%. For the same compound, the fluorescence slope [4] was -0.421 (inactive), the NADPH fluorescence slope [5] was -0.000106 (inactive) and the slope [6] was 0.00496 (inactive). For the same compound, the inhibition [7] was 7.11% (inactive) and the inhibition [8] was 24.8% (inactive).
